The entries come from a sample that favours hits as a whole.
Tb PYK inh = inhibitors of Trypanosoma brucei pyruvate kinase | TbPYK enzyme, Kinase-Glo Plus ATP luminescence, 45 min | AID 624173 | 410,000 compounds, 0.12% hits | Potency, µM (titrated, usually from 76.8 µM), inactives show at the highest dose activity, negative = inhibition, usual class: inhibitors; further: potency means the concentration at half of the fitted maximal effect; on the % scale 0 is the no-effect control and ±100 the full control effect; nearly all actives have a fitted effect of over 50% in size
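Assay buffer: 50 mM TEA pH 7.2, 100 mM KCl, 10 mM MgCl2, 0.05% BSA, 0.01% Tween-20. Pyruvate kinase from T. brucei plus substrate met compound, then ADP (130 uM final). Luminescence was read post 45 min RT.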
Shiga inhibitor = blocks Shiga toxin action in Vero cells. inhibition, % at 38.7 µM. 290,000 compounds, 9.2% hits. Vero cells, Shiga toxin protein synthesis inhibition reporter. AID 2315; in the data active means inhibition mostly above about 28%, no sharp cut-off; inactive means mostly below about 43%; further: 0% is about no effect
Sm TGR block = inhibitors of Schistosoma mansoni thioredoxin glutathione reductase; Q962Y6; purified TGR, DTNB reduction, TNB absorbance 405 nm; Potency, µM (titrated, usually from 114 µM), without a hit: top-dose activity change, negative = inhibition, most hits filed as inhibitors; 360,000 compounds, 3% hits; AID 485364; further: potency means the concentration at half of the fitted maximal effect; on the % scale 0 is the no-effect control and ±100 the full control effect; nearly all actives have a fitted effect of over 60% in size
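First, TGR (20 nM dispensed) and NADPH were mixed with compound. Second, a 15 min room-temperature incubation followed. Third, further NADPH and then DTNB were added to start the reaction. Finally, TNB absorbance was monitored kinetically.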
LmPK inhibitor = blocks Leishmania mexicana pyruvate kinase activity. Q27686. purified LmPK, Kinase-Glo ATP luminescence, 1 h. Potency, µM (series often up to 57.5 µM), for the others: at the top dose activity change, negative = inhibition, usual class: inhibitors. AID 1721. 290,000 compounds, 0.37% hits; further: potency means the concentration at half of the fitted maximal effect; on the % scale 0 is the no-effect control and ±100 the full control effect
Target sequence (Q27686 whole entry, looked up): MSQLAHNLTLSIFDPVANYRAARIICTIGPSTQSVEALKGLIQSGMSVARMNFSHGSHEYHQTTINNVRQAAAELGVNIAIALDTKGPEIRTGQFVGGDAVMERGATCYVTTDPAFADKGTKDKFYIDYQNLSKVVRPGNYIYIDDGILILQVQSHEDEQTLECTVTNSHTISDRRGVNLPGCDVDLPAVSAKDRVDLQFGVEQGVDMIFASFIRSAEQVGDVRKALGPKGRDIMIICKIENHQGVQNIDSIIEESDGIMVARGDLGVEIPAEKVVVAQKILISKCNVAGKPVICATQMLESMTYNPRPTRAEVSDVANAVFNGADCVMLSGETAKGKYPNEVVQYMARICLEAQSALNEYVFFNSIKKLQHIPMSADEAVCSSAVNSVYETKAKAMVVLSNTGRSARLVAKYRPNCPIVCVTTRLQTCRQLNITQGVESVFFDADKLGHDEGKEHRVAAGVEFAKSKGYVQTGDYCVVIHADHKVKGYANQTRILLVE
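0.1 nM LmPK, 0.5 mM PEP, 0.1 mM ADP; 50 mM imidazole pH 7.2, 7 mM MgCl2, 50 mM KCl; 1 h RT. Kinase-Glo luminescence readout, normalized to no-enzyme (full inhibition) and uninhibited wells.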
Giardia FBPA inh = blocks Giardia fructose-bisphosphate aldolase activity; A8B2U2; purified Giardia FBPA; Potency, µM (top dose mostly 59.6 µM), without a hit: top-dose activity, negative = inhibition, most hits filed as inhibitors; 290,000 compounds, 0.71% hits; AID 2451; further: potency means the concentration at half of the fitted maximal effect; on the % scale 0 is the no-effect control and ±100 the full control effect; nearly all actives have a fitted effect of over 55% in size
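40 nM FBPA preincubated 10 min at RT with compound (up to 57.5 uM final), then substrate plus GAPDH/TPI/NAD/arsenate coupling and diaphorase/resazurin added. Fluorescence read after 20 min at RT, 525/598 nm.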
Cycloheximide cs = counter-screen for Shiga toxin inhibitors: cycloheximide protein synthesis inhibition; cell reporter, cycloheximide protein synthesis inhibition counterscreen; 300,000 compounds, 12% hits; max response, %; in the data active means max response mostly above about 13%, no sharp cut-off; inactive means mostly below about 14%; further: read at 38.3 µM for the half of the compounds with a filed dose; 0% is about no effect
* hit, by the source's call; i = inactive; ? = inconclusive; · = no result given; [ ] = remark or other dose. Unless noted, the call rests on the fitted dose curve; in most records, active means well fitted curve in the direction sought with a large enough effect; inconclusive means small, poorly fitted or top-dose-only effect, or another doubt; inactive means no such curve, though single readings can be large; an effect the other way counts as inactive or inconclusive.

SMILES	Tb PYK inh	Shiga inhibitor	Sm TGR block	LmPK inhibitor	Giardia FBPA inh	Cycloheximide cs
O=C(c1ccccc1F)N1CCCc2ccccc21	-7%	55*	4%	0%	-6%	29*
COc1ccc(CNc2ccc3c(c2)nc(C)n3C)cc1	-17%	60*	2%[11.4 µM]	2%	-20%	25*
Cc1ccc(S(=O)(=O)N2CCCc3ccccc32)cc1C	2%	23*	5%	-3%	3%	17*
O=C(N=Nc1c(O)[nH]c2ccccc12)Nc1ccccc1	30%	·	·	·	·	·
CCOC(=O)c1nc(Nc2ccc(OC)cc2)c2ccccc2n1	-8%	47*	8%	6%	-6%	24*
Cc1ccc(Cn2nc(C)cc2C(=O)Nc2ccc(Cl)cc2)cc1	0%	72*	21%	1%	-12%	39*
CC(=O)Nc1ccc(NC(=O)CSc2ccc(-c3ccc(-n4ccnc4)cc3)nn2)cc1	-14%	·	-17%	·	·	·
Cc1oc(S(=O)(=O)N2CCCCC2)cc1NC(=O)Nc1ccccc1	3%	-18	10µM*	8%	0%	-2
COc1ccc(O)c(-c2cc(C(F)(F)C(F)F)nc(-c3ccccc3)n2)c1	-5%	18	2%	0%	3%	-1
c1ccc(-c2nc3ccccc3[nH]2)cc1	4%	47*	4%	?	10%	31*
O=C(Cn1ncc2c([nH]c3ccccc32)c1=O)Nc1cccc(C(F)(F)F)c1	0%	·	5%	·	·	·
Cc1csc(NC(=O)Nc2cccc(Cl)c2)n1	3%	86*	-14%	6%	-4%	30*
CCC[C@H]1CN(c2ccc(Br)cc2)C(=O)[C@@H]1CC(=O)Nc1ccc(OC)cc1	4%	·	·	·	·	·
Cc1onc(-c2ccccc2)c1-c1n[nH]c(=S)n1-c1ccc(C(=O)O)cc1	?	-13	23%	?	-5%	-3
CCOC(=O)Cn1c(=O)n(C2CCCCC2)c2nc(-c3ccc(C(C)C)cc3)nc(C(N)=O)c21	-2%	·	-2%	·	·	·
COC(=O)c1sc(-c2ccccc2)cc1NC(=O)C1CC1	-4%	18	-1%	5%[11.5 µM]	9%	7
Cc1ccc(NC(=O)C2CCCN(C(=O)c3ccc(Cl)cc3)C2)cc1 (configuration not stated)	-3%	70*	-3%	3%	6%	48
CCC(=O)N1CCc2cc(Br)cc(S(=O)(=O)CCC(=O)NCCc3cccc(C)c3)c21	-15%	·	-34%	·	·	·
C/C(CC(=O)Nc1ccc(Cl)cc1C(F)(F)F)=N\NC(=O)c1cccs1	2%	91*	-2%	4%	-17%	54*
Oc1c(Cl)cccc1C=Nc1cc(C(F)(F)F)ccc1N1CCCC1	-31%	11	-12%	-8%	-23%	2
Cc1[nH]n(C(N)=S)c(=O)c1N=Nc1ccc(S(=O)(=O)N2CCCC2)cc1	-9%	23	0%	-1%	?	19*
Cc1ccc(C(=O)c2cn(CC(=O)NCc3ccccc3Cl)c3nc(C)ccc3c2=O)cc1	-8%	·	-3%	·	·	·
COc1ccc(C)cc1NC(=O)CSc1ncc2c(n1)-c1ccc(Cl)cc1N(Cc1ccccc1)S2(=O)=O	-10%	·	-18%	·	·	·
O=C(Cn1ccc(NC(=O)OCc2ccccc2)nc1=O)NCCc1ccccn1	3%	·	32µM*	·	·	·
Cc1sc2cc3c(c(C(=O)c4ccccc4)[n+]2c1C)-c1cccc2cccc-3c12	2%	8	-8%	-1%	0%	-1
SMILES	Tb PYK inh	Shiga inhibitor	Sm TGR block	LmPK inhibitor	Giardia FBPA inh	Cycloheximide cs
COc1ccc(NC(=O)CCn2cccn2)cc1OC	-4%	·	12%	·	·	·
Cc1ccc(NC(=O)C2=C(O)CCn3c2nc2ccccc23)cc1	3%	37	0%	20%	11%	22*
CC1=CC(C#N)(C#N)C(C#N)(C#N)C(c2ccccc2)N1 (configuration not stated)	·	17	22µM*	7%	?	13
COc1cccc(OCc2cc(C(=O)N3CCNC(=O)C3Cc3ccccc3)no2)c1 (configuration not stated)	4%	74*	-17%	0%	1%	40*
COC1CCCN(Cc2nc(Cc3ccccc3F)no2)C1 (configuration not stated)	-1%	4	1%	-5%	6%	11
CCCCCCC#CC1C=CC(OC(C)=O)C(COC(C)=O)O1 (configuration not stated)	·	·	·	·	3%[12.9 µM]	·
Cc1cc(Nc2cccc(C(F)(F)F)c2)nc2ccc(NC(=O)c3cccnc3)cc12	0%	·	10%	·	·	·
CC(Nc1ncnc2c1cnn2-c1cccc(Cl)c1)c1ccccc1 (configuration not stated)	-2%	·	5%	·	·	·
CCCCC[C@]12Cc3ccccc3C(O1)C1=C(CC(C)(C)CC1=O)O2	·	i	-10%[22.9 µM]	-5%[11.5 µM]	6%[12.9 µM]	-3
CC(=O)Nc1ccc(Nc2ncnc3c2cnn3-c2ccc(C)cc2C)cc1	2%	13	-17%	9%	-4%	6
COc1ccc(C(=O)Oc2ccc[nH]c2=O)cc1	-2%	11	-8%	-12%	-3%	10
CCOC(=O)c1sc(N)c(C(=O)OCC)c1COC(=O)C1CC(=O)N(Cc2ccco2)C1 (configuration not stated)	-5%	-11	40µM*	-1%	-3%	1
CCOc1ccc(-n2nc(CO)c(C(=O)NCc3ccccn3)n2)cc1	5%	·	5%	·	·	·
Oc1ccc(N=Nc2ccccc2)cc1	4%	73*	2%	0%	1%	36*
Cc1ccn2cc(-c3cccc(S(=O)(=O)N4CC(C)OC(C)C4)c3)nc2c1 (configuration not stated)	7%	4	4%	14%	-10%	-1
CCOC(=O)CCNC(=O)c1ccc2nc(C3CCCCC3)oc2c1	0%	27	5%	3%	5%	17*
S=c1[nH]nc(-c2cccnc2)n1C1CCCCC1	?	-19	4%	8.9µM*	-23%	-5
CC(C)Cc1ccc(-c2cc3nc(NCCCn4ccnc4)ccn3n2)cc1	-5%	·	·	·	·	·
Cc1ccc(C2=NN3C(=O)c4ccccc4C3C2)cc1 (configuration not stated)	0%	57*	9%	0%	-2%	55*
COc1ccc(Nc2cc(C)c3ccccc3n2)cc1	2%	103*	8%	2%	-25%	41*
O=C(Cc1coc2cc3c(cc12)CCC3)NC1CCCCCCC1	2%	2	-22%	-2%	15%	12*
CCN1C(=O)CC(Sc2ccccc2C(=O)O)C1=O (configuration not stated)	-14%	-23	?	2%	2%	-5
Cc1cc(NC(=O)Nc2cccc(Cl)c2)no1	-1%	·	·	·	·	·
CCN(CC)CCSc1nnc2c3cc(F)ccc3n(CC)c2n1	-14%	·	-7%	·	·	·
CN1C2CCC1CC(NC(=O)n1c(=O)[nH]c3ccccc31)C2 (configuration not stated)	-6%	·	·	·	·	·
c1ccc(-c2n[nH]c(-c3ccccc3)c2-c2nc3ccccc3[nH]2)cc1	-12%	-13	-27%	1%	-1%	-3
CC(=O)Nc1ccccc1-c1nc2ccccc2n(Cc2cccc(Br)c2)c1=O	-5%	·	4%	·	·	·

Bioassay records deposited in PubChem by National Center for Advancing Translational Sciences (NCATS).
